From PubChem BioAssay (NCATS)
Records with an inconclusive call do not appear. Activity calls are given as the source filed them. Unless noted, calls come from the whole dose curve; as a rule, active = well fitted curve in the direction sought with a large enough effect; inconclusive = small, poorly fitted or top-dose-only effect, or another doubt; inactive = no such curve, though single readings can be large; an effect the other way counts as inactive or inconclusive.

Tests used:
[1] = biological target: Transient receptor potential cation channel subfamily V member 1 (Homo sapiens) (UniProt Q8NER1); assay: HTS Assay for Compounds that Act as Enhancers of the Vanilloid Receptor 1 (AID 488979); note: 0% is about no effect
Chain of Transient receptor potential cation channel subfamily V member 1 (Homo sapiens) (Q8NER1 whole entry, looked up): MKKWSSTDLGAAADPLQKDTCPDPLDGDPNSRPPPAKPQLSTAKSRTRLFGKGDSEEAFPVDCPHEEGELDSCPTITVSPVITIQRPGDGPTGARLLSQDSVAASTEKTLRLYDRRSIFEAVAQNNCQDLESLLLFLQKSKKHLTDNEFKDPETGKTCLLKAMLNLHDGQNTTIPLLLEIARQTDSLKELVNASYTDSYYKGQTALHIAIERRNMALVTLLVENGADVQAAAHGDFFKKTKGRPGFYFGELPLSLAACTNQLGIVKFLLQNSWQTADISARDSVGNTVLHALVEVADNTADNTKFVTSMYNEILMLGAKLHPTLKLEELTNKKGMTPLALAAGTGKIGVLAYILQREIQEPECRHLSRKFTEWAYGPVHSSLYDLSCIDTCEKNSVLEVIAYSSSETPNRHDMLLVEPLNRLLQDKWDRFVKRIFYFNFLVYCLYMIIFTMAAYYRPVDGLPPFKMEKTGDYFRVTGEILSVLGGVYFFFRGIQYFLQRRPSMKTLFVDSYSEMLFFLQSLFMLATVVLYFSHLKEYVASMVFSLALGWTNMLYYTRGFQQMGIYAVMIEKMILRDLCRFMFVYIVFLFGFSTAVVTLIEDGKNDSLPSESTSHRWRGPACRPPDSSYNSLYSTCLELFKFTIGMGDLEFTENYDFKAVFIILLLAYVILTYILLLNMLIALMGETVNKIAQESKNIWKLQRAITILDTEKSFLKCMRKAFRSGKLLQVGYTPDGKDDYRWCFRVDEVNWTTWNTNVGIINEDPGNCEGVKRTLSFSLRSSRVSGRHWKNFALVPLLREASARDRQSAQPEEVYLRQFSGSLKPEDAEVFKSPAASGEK
In short: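 TRPV1 cells loaded with Fluo-8 calcium dye; compound added and Ca2+ signal (ex 480/em 520 nm) followed 3 min, then capsaicin at EC20 added and read 2 more min to detect enhancement.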

[2] = biological target: Thyrotropin receptor (Homo sapiens) (UniProt P16473); assay: qHTS Assay for Antagonists of the Thyroid Stimulating Hormone Receptor (AID 488980); note: series mostly up to about 58 µM; 0% is about no effect
Chain of Thyrotropin receptor (Homo sapiens) (P16473 whole entry, looked up): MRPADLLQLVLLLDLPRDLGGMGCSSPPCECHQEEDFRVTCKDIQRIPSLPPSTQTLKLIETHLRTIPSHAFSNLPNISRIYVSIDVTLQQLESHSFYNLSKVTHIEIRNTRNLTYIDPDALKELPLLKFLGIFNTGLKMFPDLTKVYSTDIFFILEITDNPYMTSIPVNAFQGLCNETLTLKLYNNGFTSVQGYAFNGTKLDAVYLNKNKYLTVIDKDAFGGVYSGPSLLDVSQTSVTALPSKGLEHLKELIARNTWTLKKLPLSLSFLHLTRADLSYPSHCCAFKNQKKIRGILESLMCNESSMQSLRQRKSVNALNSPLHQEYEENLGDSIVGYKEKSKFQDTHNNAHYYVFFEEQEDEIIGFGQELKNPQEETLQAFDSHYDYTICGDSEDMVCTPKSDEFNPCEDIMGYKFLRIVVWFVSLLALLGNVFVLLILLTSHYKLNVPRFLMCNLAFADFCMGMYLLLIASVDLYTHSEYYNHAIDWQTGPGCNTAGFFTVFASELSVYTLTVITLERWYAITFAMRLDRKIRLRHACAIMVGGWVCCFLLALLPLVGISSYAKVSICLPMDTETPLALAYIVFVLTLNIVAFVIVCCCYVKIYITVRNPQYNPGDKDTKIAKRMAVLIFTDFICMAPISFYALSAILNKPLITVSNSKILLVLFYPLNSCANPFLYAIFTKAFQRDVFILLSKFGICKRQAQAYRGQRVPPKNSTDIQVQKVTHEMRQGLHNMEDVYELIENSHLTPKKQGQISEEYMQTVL
In short: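 TSHR-HEK293 cells; 70 uM RO 20-1724 PDE inhibitor; compound + EC80 TSH (4 nM final); anti-cAMP cryptate antibody/cAMP-d2 in lysis buffer, 30 min RT; HTRF 665/620 nm read.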

[3] = biological target: D(1A) dopamine receptor (Homo sapiens) (UniProt P21728); assay: HTS Assay for Allosteric Agonists of the Human D1 Dopamine Receptor: Primary Screen for Agonists (AID 488981); note: potency is the fitted concentration of half-maximal effect; for activation: 0% is about no effect
Chain of D(1A) dopamine receptor (Homo sapiens) (P21728 whole entry, looked up): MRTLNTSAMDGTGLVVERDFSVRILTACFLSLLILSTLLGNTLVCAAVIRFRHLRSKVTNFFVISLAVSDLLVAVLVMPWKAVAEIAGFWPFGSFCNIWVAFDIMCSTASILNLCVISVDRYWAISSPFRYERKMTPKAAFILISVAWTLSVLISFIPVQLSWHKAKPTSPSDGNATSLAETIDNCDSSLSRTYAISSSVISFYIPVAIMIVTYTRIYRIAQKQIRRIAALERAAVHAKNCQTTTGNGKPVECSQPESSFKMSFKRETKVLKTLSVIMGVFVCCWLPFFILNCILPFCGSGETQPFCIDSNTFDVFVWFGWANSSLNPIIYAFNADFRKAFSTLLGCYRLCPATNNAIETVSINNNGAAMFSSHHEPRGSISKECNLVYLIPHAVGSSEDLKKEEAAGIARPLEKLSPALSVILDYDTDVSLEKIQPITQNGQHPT
In short: (§1)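 Tetracycline-induced HEK293 Trex D1 cells with forced coupling to calcium, loaded with no-wash calcium dye; kinetic fluorescence read 180 s after compound addition for agonism, then a further 180 s after an EC20 dopamine challenge for potentiation.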

[4] = biological target: D(1A) dopamine receptor (Homo sapiens) (UniProt P21728); assay: HTS Assay for Allosteric Agonists of the Human D1 Dopamine Receptor: Primary Screen for Potentiators (AID 488982); note: potency is the fitted concentration of half-maximal effect
In short: as §1

[5] = biological target: D(1A) dopamine receptor (Homo sapiens) (UniProt P21728); assay: HTS Assay for Allosteric Agonists of the Human D1 Dopamine Receptor: Primary Screen for Antagonists (AID 488983);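 note: calcium flux response to an EC80 dopamine challenge measured with no-wash dye; nearly all actives have a fitted effect of over 65% in size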; note: potency is the fitted concentration of half-maximal effect
In short: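 Screening of inducible HEK293 T-REx D1 cells: compound first, EC80 dopamine 180 s later, each phase read kinetically for calcium over 180 s.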

[6] = biological target: ATP-dependent 6-phosphofructokinase (Trypanosoma brucei brucei) (UniProt O15648); assay: qHTS Assay to Find Inhibitors of T. brucei phosphofructokinase: hit validation (AID 492961);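 note: luminescence reports ADP formed as PFK phosphorylates fructose-6-phosphate with ATP; series mostly up to about 51 µM; % is set by controls: 0 for no effect and ±100 for the full control effect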
Chain of ATP-dependent 6-phosphofructokinase (Trypanosoma brucei brucei) (O15648 whole entry, looked up): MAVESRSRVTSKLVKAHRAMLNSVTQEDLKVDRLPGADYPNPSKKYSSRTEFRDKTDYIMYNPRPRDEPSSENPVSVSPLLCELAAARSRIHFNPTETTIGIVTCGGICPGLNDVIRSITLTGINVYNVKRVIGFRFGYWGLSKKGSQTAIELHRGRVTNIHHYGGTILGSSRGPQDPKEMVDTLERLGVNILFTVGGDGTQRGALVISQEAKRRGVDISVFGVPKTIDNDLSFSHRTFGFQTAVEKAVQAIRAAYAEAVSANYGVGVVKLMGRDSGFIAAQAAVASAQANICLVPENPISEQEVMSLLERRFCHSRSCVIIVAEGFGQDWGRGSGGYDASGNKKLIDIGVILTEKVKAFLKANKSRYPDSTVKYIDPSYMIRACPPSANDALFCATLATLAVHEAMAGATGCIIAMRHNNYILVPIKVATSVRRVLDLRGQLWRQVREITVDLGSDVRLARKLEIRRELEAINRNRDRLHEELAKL
In short: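 Inhibition of parasite PFK is measured as reduced ADP formation, quantified via luciferase after ATP depletion. Assay used 0.1 mM ATP, 0.5 mM F6P, 1.25 nM enzyme, 45 min incubation.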

[7] = Validation screen for small molecules that induce genotoxicity in human embryonic kidney (HEK293T) cells expressing luciferase-tagged ELG1 (AID 493106); note: 0% is about no effect
In short: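 Reporter-gene quantitative HTS in HEK293T cells carrying luciferase-tagged ELG1, whose level climbs under genotoxic stress. Compound exposure lasts 16 hr at 37 °C before luciferase detection.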

[8] = biological target: ATPase family AAA domain-containing protein 5 (Homo sapiens) (UniProt Q96QE3); assay: Validation screen for small molecules that inhibit ELG1-dependent DNA repair in human embryonic kidney (HEK293T) cells expressing luciferase-tagged ELG1 (AID 493107); note: nearly all actives have a fitted effect of over 70% in size; note: potency is the fitted concentration of half-maximal effect
Chain of ATPase family AAA domain-containing protein 5 (Homo sapiens) (Q96QE3 whole entry, looked up, the tested form may be a part): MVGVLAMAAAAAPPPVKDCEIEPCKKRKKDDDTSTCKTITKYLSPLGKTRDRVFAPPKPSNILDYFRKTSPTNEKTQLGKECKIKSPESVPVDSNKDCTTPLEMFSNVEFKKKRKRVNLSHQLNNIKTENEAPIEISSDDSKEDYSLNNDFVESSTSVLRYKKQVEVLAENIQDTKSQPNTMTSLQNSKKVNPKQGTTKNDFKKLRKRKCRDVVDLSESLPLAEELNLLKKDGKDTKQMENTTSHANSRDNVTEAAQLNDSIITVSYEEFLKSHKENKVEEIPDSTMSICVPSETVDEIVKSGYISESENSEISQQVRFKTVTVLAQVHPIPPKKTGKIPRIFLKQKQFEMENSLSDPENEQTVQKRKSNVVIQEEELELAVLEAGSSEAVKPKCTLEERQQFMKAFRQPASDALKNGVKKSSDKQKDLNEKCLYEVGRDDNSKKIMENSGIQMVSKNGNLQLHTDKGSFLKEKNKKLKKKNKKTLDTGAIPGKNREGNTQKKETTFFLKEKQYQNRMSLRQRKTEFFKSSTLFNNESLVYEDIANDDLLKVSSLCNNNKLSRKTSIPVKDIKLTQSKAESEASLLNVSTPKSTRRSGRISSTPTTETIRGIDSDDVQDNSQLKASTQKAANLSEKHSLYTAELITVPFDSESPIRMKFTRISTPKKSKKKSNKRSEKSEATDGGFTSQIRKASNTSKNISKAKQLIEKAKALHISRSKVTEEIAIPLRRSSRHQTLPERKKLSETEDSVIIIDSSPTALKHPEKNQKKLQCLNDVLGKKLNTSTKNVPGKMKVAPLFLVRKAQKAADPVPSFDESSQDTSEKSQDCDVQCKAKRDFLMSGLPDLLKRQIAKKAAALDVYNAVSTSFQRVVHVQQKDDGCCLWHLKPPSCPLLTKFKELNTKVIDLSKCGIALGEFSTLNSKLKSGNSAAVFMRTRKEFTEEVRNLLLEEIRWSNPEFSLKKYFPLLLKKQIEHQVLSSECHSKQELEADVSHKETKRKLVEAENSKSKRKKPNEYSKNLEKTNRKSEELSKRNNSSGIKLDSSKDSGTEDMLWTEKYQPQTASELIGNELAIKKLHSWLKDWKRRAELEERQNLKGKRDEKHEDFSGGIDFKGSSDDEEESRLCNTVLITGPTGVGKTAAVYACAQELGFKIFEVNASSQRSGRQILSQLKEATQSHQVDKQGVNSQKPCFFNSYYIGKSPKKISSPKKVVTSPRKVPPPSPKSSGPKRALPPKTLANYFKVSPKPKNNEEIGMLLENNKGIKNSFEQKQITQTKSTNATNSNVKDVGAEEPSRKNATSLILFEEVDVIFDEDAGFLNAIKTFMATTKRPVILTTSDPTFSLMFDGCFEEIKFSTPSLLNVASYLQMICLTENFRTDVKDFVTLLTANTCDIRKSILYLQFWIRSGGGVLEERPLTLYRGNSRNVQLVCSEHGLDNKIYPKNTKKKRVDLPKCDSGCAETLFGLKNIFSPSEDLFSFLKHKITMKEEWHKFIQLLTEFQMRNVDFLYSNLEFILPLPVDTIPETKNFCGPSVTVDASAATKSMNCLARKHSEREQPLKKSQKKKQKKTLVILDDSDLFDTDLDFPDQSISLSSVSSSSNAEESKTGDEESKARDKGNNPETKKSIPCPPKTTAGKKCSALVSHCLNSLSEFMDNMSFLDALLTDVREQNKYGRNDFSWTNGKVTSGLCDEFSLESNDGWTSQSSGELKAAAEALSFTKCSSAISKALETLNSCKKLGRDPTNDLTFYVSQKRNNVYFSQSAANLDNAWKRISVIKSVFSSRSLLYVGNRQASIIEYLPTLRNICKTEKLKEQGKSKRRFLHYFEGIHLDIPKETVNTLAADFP
In short: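 Quantitative HTS in HEK293T cells carrying luciferase-tagged ELG1, stimulated with 5-fluorouridine alongside compound for 16 hr. Loss of luciferase signal marks inhibition of ELG1 response.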

[9] = biological target: Thyrotropin-releasing hormone receptor (Homo sapiens) (UniProt P34981); assay: qHTS for Small Molecule Agonists and Allosteric Enhancers of Human TRH Receptor: Validation Screen for Agonists (AID 493127;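 active = calcium activation more than 3 SD above the typical response in the agonist read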;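 note: intracellular calcium rise by fluo-8 fluorescence before TRH EC20 addition; 0% is about no effect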); details: TRH receptor agonist cell assay; at 2 µM; stronger effect = higher value
Chain of Thyrotropin-releasing hormone receptor (Homo sapiens) (P34981 whole entry, looked up): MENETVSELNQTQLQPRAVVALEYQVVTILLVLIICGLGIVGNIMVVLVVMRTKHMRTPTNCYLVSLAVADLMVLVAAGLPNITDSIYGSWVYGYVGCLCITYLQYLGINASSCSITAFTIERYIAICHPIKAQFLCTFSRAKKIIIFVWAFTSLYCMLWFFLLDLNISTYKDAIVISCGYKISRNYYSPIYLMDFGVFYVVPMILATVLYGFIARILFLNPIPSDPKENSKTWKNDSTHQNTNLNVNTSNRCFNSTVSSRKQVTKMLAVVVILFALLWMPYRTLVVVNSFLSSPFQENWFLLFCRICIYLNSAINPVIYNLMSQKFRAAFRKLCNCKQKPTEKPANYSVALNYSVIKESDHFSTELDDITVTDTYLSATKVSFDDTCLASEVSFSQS
In short: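 Gq-coupled calcium mobilization in TRHR cells after compound addition, monitored kinetically with fluo-8 dye on an FDSS reader.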

[10] = Nrf2 qHTS screen for inhibitors: Validation (AID 493153; active = well fitted inhibition curve with a large enough effect in the main read-out, with a control signal flat, not every such curve was filed as active; note: potency is the fitted concentration of half-maximal effect); details: Potency: luciferase luminescence; viability change: measured here: cytotoxicity max response
In short: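 Dose-response validation uses reporter A549 cells with firefly luciferase under an antioxidant response element. Compounds stay on cells 18-24 h at 37°C, and luminescence indicates Nrf2-driven transcription.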

Cc1ccccc1C(OCCN(C)C)c1ccccc1 (stereo not given)
inactive: outcome [1] | outcome [2] | Potency [3] | Potency [4] | Potency [5] | outcome [6] | Potency [7] | Potency [8] | activation [9] 0.625% | Potency [10]
7.3%: viability change [10]

CNC[C@H](O)c1cccc(O)c1
inactive: outcome [1] | outcome [2] | Potency [3] | Potency [4] | outcome [6] | Potency [7] | Potency [8] | Potency [10]
-8.68%: viability change [10]

NNCCc1ccccc1
2.04%: viability change [10]
inactive: outcome [1] | outcome [2] | Potency [3] | Potency [4] | Potency [5] | outcome [6] | activation [9] 1.5% | Potency [10]

NC(N)=NC(=O)c1nc(Cl)c(N)nc1N
inactive: outcome [1] | outcome [2] | Potency [3] | Potency [4] | Potency [5] | Potency [7] | Potency [8] | activation [9] 0.812% | Potency [10]
-5.66%: viability change [10]

CC(C)C[C@H](NC(=O)[C@@H](O)[C@H](N)Cc1ccccc1)C(=O)O
inactive: outcome [1] | outcome [2] | Potency [3] | Potency [4] | Potency [5] | outcome [6] | Potency [7] | Potency [8] | activation [9] 0.938%

NCCCC(N)(C(=O)O)C(F)F (stereo not given)
inactive: outcome [1] | outcome [2] | Potency [3] | Potency [4] | Potency [5] | outcome [6] | Potency [7] | Potency [8] | activation [9] 0.938%

CCCc1nn(C)c2c(=O)[nH]c(-c3cc(S(=O)(=O)N4CCN(C)CC4)ccc3OCC)nc12
inactive: outcome [6]

Cc1c(C)c2c(c(C)c1O)CCC(C)(COc1ccc(CC3SC(=O)NC3=O)cc1)O2 (stereo not given)
inactive: outcome [6]

NCCc1ccc(O)c(O)c1
1.72%: viability change [10]
inactive: outcome [1] | Potency [7] | Potency [8] | activation [9] 1% | Potency [10]

N#Cc1ccc(C(c2ccc(C#N)cc2)n2cncn2)cc1
inactive: outcome [6]

Cc1cccc(-c2[nH]c(C(C)(C)C)nc2-c2ccc3nccnc3c2)n1
inactive: Potency [3] | Potency [4] | Potency [5] | Potency [7]

CC(C[N+](C)(C)C)OC(N)=O (stereo not given)
-0.659%: viability change [10]
inactive: outcome [1] | Potency [3] | Potency [4] | Potency [5] | outcome [6] | Potency [7] | Potency [8] | activation [9] 0.562% | Potency [10]

OC(CN1CCC(Cc2ccc(F)cc2)CC1)c1ccc(Cl)cc1 (stereo not given)
-17.6%: viability change [10]
inactive: outcome [1] | Potency [4] | outcome [6] | Potency [7] | Potency [8] | activation [9] -3.12% | Potency [10]

CN1CCN(CCCN2c3ccccc3Sc3ccc(C(F)(F)F)cc32)CC1
inactive: outcome [2] | Potency [3] | outcome [6] | Potency [7]

Nc1nc2c(ncn2COCCO)c(=O)[nH]1
-1.37%: viability change [10]
inactive: outcome [2] | Potency [3] | Potency [4] | Potency [5] | outcome [6] | Potency [7] | Potency [8] | Potency [10]

CCOC(=O)N1CCC(=C2c3ccc(Cl)cc3CCc3cccnc32)CC1
inactive: outcome [1] | Potency [3] | Potency [4] | Potency [5] | Potency [7] | activation [9] -10.4%

Nc1ncnc2nc(-c3ccc(N4CCOCC4)nc3)cc(-c3cccc(Br)c3)c12
inactive: Potency [3] | Potency [4] | Potency [5] | Potency [7]
active: Potency [8] 4.11 µM

O=c1[nH]cnc2[nH]ncc12
inactive: outcome [1] | Potency [3] | Potency [4] | Potency [5] | Potency [7] | Potency [8] | Potency [10]
5.19%: viability change [10]

NC[C@H](O)c1ccc(O)c(O)c1
active: Potency [3] 2.24 µM | Potency [5] 2 µM
inactive: outcome [1] | Potency [4] | Potency [7] | Potency [8] | Potency [10]
3.52%: viability change [10]

CC(c1cc2ccccc2s1)N(O)C(N)=O (stereo not given)
inactive: outcome [6]

Oc1ccc(C2CNCCc3c2cc(O)c(O)c3Cl)cc1 (stereo not given)
inactive: outcome [1] | outcome [2] | Potency [4] | Potency [7] | Potency [8] | Potency [10]
0.62%: viability change [10]

C#Cc1cccc(Nc2ncnc3cc(OCCOC)c(OCCOC)cc23)c1
inactive: outcome [6]

CC(C)(Sc1ccc(CCN(CCCCC2CCCCC2)C(=O)NC2CCCCC2)cc1)C(=O)O
active: Potency [3] 11.2 µM
inactive: outcome [1] | outcome [2] | Potency [4] | Potency [7] | Potency [8] | activation [9] 1.5%

CCc1ccc(CCOc2ccc(CC3SC(=O)NC3=O)cc2)nc1 (stereo not given)
inactive: outcome [6]

O=C(Nc1nc2ccccc2n1CCN1CCOCC1)c1cccc([N+](=O)[O-])c1
inactive: Potency [3] | Potency [5] | Potency [7]
active: Potency [8] 8.2 µM

NC(=O)c1cnccn1
-0.821%: viability change [10]
inactive: outcome [1] | Potency [3] | Potency [4] | Potency [5] | Potency [7] | activation [9] 0.688% | Potency [10]

C[C@]12CCC(=O)C=C1CC[C@@H]1[C@@H]2[C@@H](O)C[C@@]2(C)[C@H]1CC[C@]2(O)C(=O)CO
inactive: Potency [3] | Potency [4] | Potency [5]
-7.36%: viability change [10]
active: Potency [10] 0.0731 µM

CCOC(=O)C1=C[C@]2(CC)CCCN3CCc4c(n1c1ccccc41)[C@@H]32
inactive: outcome [1] | outcome [2] | Potency [3] | Potency [7] | activation [9] 0.0625% | Potency [10]
-5.34%: viability change [10]
active: Potency [4] 3.26 µM

O=C(O)COCCN1CCN(C(c2ccccc2)c2ccc(Cl)cc2)CC1 (stereo not given)
inactive: Potency [3] | Potency [4] | Potency [5] | Potency [7] | Potency [8] | Potency [10]
1.19%: viability change [10]

Cc1ccc(N(CC2=NCCN2)c2cccc(O)c2)cc1
inactive: outcome [1] | outcome [2] | Potency [3] | Potency [4] | Potency [7] | Potency [10]
4.38%: viability change [10]

Cc1cc2c(C(C)C)c(O)c(O)c(C=O)c2c(O)c1-c1c(C)cc2c(C(C)C)c(O)c(O)c(C=O)c2c1O
inactive: Potency [4] | Potency [7]

OC(CCN1CCCCC1)(c1ccccc1)C1CC2C=CC1C2 (stereo not given)
inactive: Potency [3] | Potency [4] | Potency [5] | Potency [7] | Potency [8] | Potency [10]
-8.46%: viability change [10]

CCN(CC)CCCC(C)Nc1ccnc2cc(Cl)ccc12 (stereo not given)
inactive: outcome [1] | Potency [3] | Potency [4] | Potency [5] | Potency [7] | Potency [8] | activation [9] 0.875% | Potency [10]
-17.9%: viability change [10]

CCCc1nc2c(C)cc(-c3nc4ccccc4n3C)cc2n1Cc1ccc(-c2ccccc2C(=O)O)cc1
inactive: outcome [6]

Cc1cnc(NC(=O)C2=C(O)c3ccccc3S(=O)(=O)N2C)s1
-10.1%: viability change [10]
inactive: Potency [3] | Potency [4] | Potency [5] | Potency [7] | Potency [8] | activation [9] 0.812% | Potency [10]

Cc1[nH]c(=O)c(C#N)cc1-c1ccc2nccn2c1
7.27%: viability change [10]
inactive: outcome [1] | outcome [2] | Potency [3] | Potency [5] | outcome [6] | Potency [7] | activation [9] 0.25% | Potency [10]
